Reference: paper PMC8384837, “Expanding the binding specificity for RNA recognition by a PUF domain”

Key:
Assay in all cases: yeast three-hybrid, YBZ-1, SC-Leu-His + 0.5 mM 3-AT, 4 days
Conditions in all cases: tags: N-Gal4 AD-HA kept; label: inside an RPR1-promoter hybrid RNA with tandem MS2 sites; ssRNA
[1] = molecular target: PUM1 PUF domain R2-GWW (Homo sapiens, UniProt Q14671 828-1176, N899G;Y900W;Q903W)
Outline: (§1)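 Sequencing with Illumina followed PCR amplification of the repeat regions from transformants grown four days on SC-Leu (input) or SC-Leu-His + 0.5 mM 3-AT (selection). The transformants were strain YBZ-1 with a LexA–MS2 coat fusion and a HIS3 reporter, carrying Pumilio-1 PUF domain libraries and matching RNA elements. The interaction score is the log change in variant frequency from input to selection, computed in log2 with a pseudocount of 1 for absent variants.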

[2] = molecular target: PUM1 PUF domain R2-PVM (Homo sapiens, UniProt Q14671 828-1176, N899P;Y900V;Q903M)
Outline: as §1

[3] = molecular target: PUM1 PUF domain R1-GKR (Homo sapiens, UniProt Q14671 828-1176, S863G;R864K;Q867R)
Outline: as §1

[4] = molecular target: PUM1 PUF domain R1-KDT (Homo sapiens, UniProt Q14671 828-1176, S863K;R864D;Q867T)
Outline: as §1

[5] = molecular target: PUM1 PUF domain R1-MRR (Homo sapiens, UniProt Q14671 828-1176, S863M;Q867R)
Outline: as §1

[6] = molecular target: PUM1 PUF domain R3-FFV (Homo sapiens, UniProt Q14671 828-1176, C935F;R936F;Q939V)
Outline: as §1

[7] = molecular target: PUM1 PUF domain R2-VYE (Homo sapiens, UniProt Q14671 828-1176, N899V;Q903E)
Outline: as §1

[8] = molecular target: PUM1 PUF domain R4-GRR (Homo sapiens, UniProt Q14671 828-1176, N971G;H972R;Q975R)
Outline: as §1

[9] = molecular target: PUM1 PUF domain R4-SFR (Homo sapiens, UniProt Q14671 828-1176, N971S;H972F;Q975R)
Outline: as §1

[10] = molecular target: PUM1 PUF domain R1-RIE (Homo sapiens, UniProt Q14671 828-1176, S863R;R864I;Q867E)
Outline: as §1

[11] = molecular target: PUM1 PUF domain R5-SAC (Homo sapiens, UniProt Q14671 828-1176, C1007S;R1008A;Q1011C)
Outline: as §1

[12] = molecular target: PUM1 PUF domain R5-GRR (Homo sapiens, UniProt Q14671 828-1176, C1007G;Q1011R)
Outline: as §1

[13] = molecular target: PUM1 PUF domain R5-PFL (Homo sapiens, UniProt Q14671 828-1176, C1007P;R1008F;Q1011L)
Outline: as §1

[14] = molecular target: PUM1 PUF domain R5-WHS (Homo sapiens, UniProt Q14671 828-1176, C1007W;R1008H;Q1011S)
Outline: as §1

Q: What does the source list for “GGCUAGAACUAGUGGAUCCCCCGGCGCCCGGCGGCUCGAGCCCGGGUAAGUGUAAAGAGUCUGCAUGCCGCCGGGCGCCAUGCCUGCAGGUCGACUCUAGAAAACAUG”?
A: binding signal [1]: 0.92 log2 enrichment (interaction score); binding signal [2]: 2.58 log2 enrichment (interaction score)

Q: With “GGCUAGAACUAGUGGAUCCCCCGGCGCCCGGCGGCUCGAGCCCGGGUAAGUGUAAAUCGUCUGCAUGCCGCCGGGCGCCAUGCCUGCAGGUCGACUCUAGAAAACAUG” as the sequence, how does the binding signal [3] read?
A: The binding signal was 3.4 log2 enrichment (interaction score).

Q: What about the binding signal [4] of the same sequence?
A: The binding signal was 0.73 log2 enrichment (interaction score).

Q: What about the binding signal [5] of the same sequence?
A: The binding signal was 2.6 log2 enrichment (interaction score).

Q: How did the binding signal [6] turn out when “GGCUAGAACUAGUGGAUCCCCCGGCGCCCGGCGGCUCGAGCCCGGGUAAGUGUAAUUAGUCUGCAUGCCGCCGGGCGCCAUGCCUGCAGGUCGACUCUAGAAAACAUG” was run?
A: The binding signal was 1.62 log2 enrichment (interaction score).

Q: “GGCUAGAACUAGUGGAUCCCCCGGCGCCCGGCGGCUCGAGCCCGGGUAAGUGUAAAAAGUCUGCAUGCCGCCGGGCGCCAUGCCUGCAGGUCGACUCUAGAAAACAUG” was tested. Which binding signal [1] did it give?
A: Its binding signal is 4.69 log2 enrichment (interaction score).

Q: What about the binding signal [7] of the same sequence?
A: The binding signal was 2.23 log2 enrichment (interaction score).

Q: With “GGCUAGAACUAGUGGAUCCCCCGGCGCCCGGCGGCUCGAGCCCGGGUAAGUGUACAUAGUCUGCAUGCCGCCGGGCGCCAUGCCUGCAGGUCGACUCUAGAAAACAUG” as the sequence, how does the binding signal [8] read?
A: The binding signal was 2.98 log2 enrichment (interaction score).

Q: And the binding signal [9]?
A: The binding signal was 4.24 log2 enrichment (interaction score).

Q: With “GGCUAGAACUAGUGGAUCCCCCGGCGCCCGGCGGCUCGAGCCCGGGUAAGUGUAAAUUGUCUGCAUGCCGCCGGGCGCCAUGCCUGCAGGUCGACUCUAGAAAACAUG” as the sequence, how does the binding signal [3] read?
A: Its binding signal is 3.4 log2 enrichment (interaction score).

Q: What about the binding signal [4] of the same sequence?
A: Its binding signal is 5.43 log2 enrichment (interaction score).

Q: What about the binding signal [5] of the same sequence?
A: Its binding signal is 5.53 log2 enrichment (interaction score).

Q: And the binding signal [10]?
A: Its binding signal is 2.99 log2 enrichment (interaction score).

Q: “GGCUAGAACUAGUGGAUCCCCCGGCGCCCGGCGGCUCGAGCCCGGGUAAGUGUGAAUAGUCUGCAUGCCGCCGGGCGCCAUGCCUGCAGGUCGACUCUAGAAAACAUG” was tested. Which binding signal [11] did it give?
A: The binding signal was 3.04 log2 enrichment (interaction score).

Q: For “GGCUAGAACUAGUGGAUCCCCCGGCGCCCGGCGGCUCGAGCCCGGGUAAGUGUUAAUAGUCUGCAUGCCGCCGGGCGCCAUGCCUGCAGGUCGACUCUAGAAAACAUG”, which binding signal [12] is on record?
A: Its binding signal is 0.43 log2 enrichment (interaction score).

Q: What about the binding signal [13] of the same sequence?
A: Its binding signal is 4.31 log2 enrichment (interaction score).

Q: What about the binding signal [14] of the same sequence?
A: The binding signal was 4.68 log2 enrichment (interaction score).
